Where “and” joins values, the source holds several entries; their conditions need not be identical. Equal entries are not always repeated.
Key:
Conditions in all cases: Compound concentration 20.0 uM, Protein concentration 2.0 uM, Result type QC Liability
[1] = biological target: Tyrosine-protein kinase ABL1 (Homo sapiens) (UniProt P00519)
[2] = biological target: Cyclin-dependent kinase 2 (Homo sapiens) (UniProt P24941)
[3] = biological target: Casein kinase I isoform delta (Homo sapiens) (UniProt P48730)
[4] = biological target: Glycogen synthase kinase-3 beta (Homo sapiens) (UniProt P49841)
[5] = biological target: Mitogen-activated protein kinase 1 (Homo sapiens) (UniProt P28482)
[6] = biological target: T1, Aurora kinase A (Homo sapiens) (UniProt O14965)
T1 sequence (whole entry): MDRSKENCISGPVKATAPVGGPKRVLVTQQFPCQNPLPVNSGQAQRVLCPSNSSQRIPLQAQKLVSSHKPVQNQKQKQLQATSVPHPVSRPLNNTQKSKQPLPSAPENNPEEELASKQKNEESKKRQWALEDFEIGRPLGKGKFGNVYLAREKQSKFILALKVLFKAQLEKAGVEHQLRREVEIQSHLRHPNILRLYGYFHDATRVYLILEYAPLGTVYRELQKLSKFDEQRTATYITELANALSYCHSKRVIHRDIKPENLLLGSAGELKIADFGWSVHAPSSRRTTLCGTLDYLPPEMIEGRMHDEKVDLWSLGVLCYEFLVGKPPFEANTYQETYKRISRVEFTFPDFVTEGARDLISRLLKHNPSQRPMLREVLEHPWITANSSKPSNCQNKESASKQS

Sequence of Tyrosine-protein kinase ABL1 (Homo sapiens) (P00519 whole entry): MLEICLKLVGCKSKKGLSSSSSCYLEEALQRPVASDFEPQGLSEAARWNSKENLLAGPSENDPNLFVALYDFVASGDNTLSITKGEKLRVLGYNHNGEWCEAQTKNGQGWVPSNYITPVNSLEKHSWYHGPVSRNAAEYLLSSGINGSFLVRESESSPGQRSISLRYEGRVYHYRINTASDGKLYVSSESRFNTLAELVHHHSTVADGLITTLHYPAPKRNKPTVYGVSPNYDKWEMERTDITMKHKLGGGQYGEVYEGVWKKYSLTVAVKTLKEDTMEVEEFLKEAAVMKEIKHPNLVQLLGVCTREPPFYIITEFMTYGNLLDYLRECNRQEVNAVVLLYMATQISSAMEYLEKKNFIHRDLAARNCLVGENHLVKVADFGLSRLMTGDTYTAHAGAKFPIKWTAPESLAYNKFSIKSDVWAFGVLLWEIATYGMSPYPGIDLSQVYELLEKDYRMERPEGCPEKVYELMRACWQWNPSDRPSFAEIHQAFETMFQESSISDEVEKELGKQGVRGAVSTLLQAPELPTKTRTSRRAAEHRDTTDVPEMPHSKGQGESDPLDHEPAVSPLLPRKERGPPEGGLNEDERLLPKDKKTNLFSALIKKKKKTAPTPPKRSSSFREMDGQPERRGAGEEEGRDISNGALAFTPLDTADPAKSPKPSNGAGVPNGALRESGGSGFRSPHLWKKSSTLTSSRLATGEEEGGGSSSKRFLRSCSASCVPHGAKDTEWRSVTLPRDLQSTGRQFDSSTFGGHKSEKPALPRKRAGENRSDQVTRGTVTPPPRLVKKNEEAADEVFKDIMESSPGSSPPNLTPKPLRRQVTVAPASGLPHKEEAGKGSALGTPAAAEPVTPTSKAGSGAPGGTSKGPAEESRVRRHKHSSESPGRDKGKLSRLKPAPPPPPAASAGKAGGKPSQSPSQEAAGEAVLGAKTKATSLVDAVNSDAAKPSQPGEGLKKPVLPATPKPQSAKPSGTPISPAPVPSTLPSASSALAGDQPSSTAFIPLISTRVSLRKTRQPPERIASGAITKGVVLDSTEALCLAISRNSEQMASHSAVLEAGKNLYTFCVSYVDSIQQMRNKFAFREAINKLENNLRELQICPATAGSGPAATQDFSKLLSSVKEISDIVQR
Sequence of Mitogen-activated protein kinase 1 (Homo sapiens) (P28482 whole entry): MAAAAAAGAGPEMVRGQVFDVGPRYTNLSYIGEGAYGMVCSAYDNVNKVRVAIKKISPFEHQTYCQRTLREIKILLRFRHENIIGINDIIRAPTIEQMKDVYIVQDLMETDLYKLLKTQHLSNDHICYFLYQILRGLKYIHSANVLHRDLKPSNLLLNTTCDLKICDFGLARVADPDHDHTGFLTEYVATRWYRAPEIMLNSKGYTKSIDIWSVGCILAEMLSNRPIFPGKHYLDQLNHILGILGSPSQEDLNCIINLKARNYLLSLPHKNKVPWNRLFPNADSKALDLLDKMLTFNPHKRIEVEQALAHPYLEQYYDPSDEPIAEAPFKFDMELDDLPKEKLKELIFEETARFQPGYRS
Sequence of Glycogen synthase kinase-3 beta (Homo sapiens) (P49841 whole entry, looked up): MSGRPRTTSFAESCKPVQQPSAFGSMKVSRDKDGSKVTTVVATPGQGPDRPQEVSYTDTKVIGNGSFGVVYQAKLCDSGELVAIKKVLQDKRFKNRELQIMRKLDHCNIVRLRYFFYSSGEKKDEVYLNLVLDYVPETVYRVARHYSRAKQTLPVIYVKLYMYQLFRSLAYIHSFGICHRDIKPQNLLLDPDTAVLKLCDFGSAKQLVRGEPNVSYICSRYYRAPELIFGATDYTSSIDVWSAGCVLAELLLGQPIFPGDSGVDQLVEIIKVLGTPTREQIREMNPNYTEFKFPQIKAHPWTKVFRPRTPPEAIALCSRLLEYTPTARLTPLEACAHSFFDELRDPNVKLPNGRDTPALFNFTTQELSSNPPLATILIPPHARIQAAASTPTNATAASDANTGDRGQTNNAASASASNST
Sequence of Casein kinase I isoform delta (Homo sapiens) (P48730 whole entry, looked up, canonical isoform): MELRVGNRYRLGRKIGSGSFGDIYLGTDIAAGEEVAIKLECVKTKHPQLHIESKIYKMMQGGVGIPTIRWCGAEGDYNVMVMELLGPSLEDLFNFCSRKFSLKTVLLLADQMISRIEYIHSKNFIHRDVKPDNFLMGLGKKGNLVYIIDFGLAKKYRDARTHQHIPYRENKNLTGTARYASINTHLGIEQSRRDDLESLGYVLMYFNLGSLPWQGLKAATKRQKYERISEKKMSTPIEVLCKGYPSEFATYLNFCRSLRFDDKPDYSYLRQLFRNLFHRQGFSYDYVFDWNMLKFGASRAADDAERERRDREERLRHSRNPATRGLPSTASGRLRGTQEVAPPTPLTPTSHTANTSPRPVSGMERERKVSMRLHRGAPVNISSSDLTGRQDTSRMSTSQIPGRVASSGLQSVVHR

Compound	ΔTm [1]	ΔTm [2]	ΔTm [3]	ΔTm [4]	ΔTm [5]	ΔTm [6]
Cc1cc(OC2CCS(=O)(=O)CC2)cc(C)c1-c1cccc(COc2ccc(CCC(=O)O)c(F)c2)c1	-0.51 °C	-2.34 °C	0.59 °C	-4.55 °C	-0.4 °C	-1.9 °C
COc1cc(-c2cncc(-c3ccc(N4CCN(C(C)C)CC4)cc3)c2C)cc(F)c1C(=O)N1CCCC1	0.7 °C	0.41 °C	0.26 °C	-0.59 °C	0.53 °C	-0.62 °C
CNC(=O)c1ccc2c(c1)NC(=O)/C2=C(\Nc1ccc(CN2CCCCC2)cc1)c1ccccc1	7.98 °C	0.46 °C	0.03 °C	1.71 °C	0.02 °C	3.8 °C
Cn1cnc(Cn2ccc3ccc(CNCc4[nH]c5ccccc5c4[C@@H]4NC(=O)c5ccc(O)cc54)cc32)c1	0.7 °C	0.07 °C	0.29 °C	-0.16 °C	0.02 °C	0.7 °C
CCCS(=O)(=O)N[C@H]1C[C@@H](N(C)c2ncnc3[nH]ccc23)C1	1.02 °C	0.96 °C	0.73 °C	1.39 °C	0.29 °C	3.25 °C
CC[C@H](CO)Nc1nc(Nc2cccc(-c3ccccn3)c2)c2ncn(C(C)C)c2n1	7.62 °C	4.37 °C	4.48 °C	1.93 °C	2.21 °C	4.01 °C
COc1cc2nc(C)nc(N[C@H](C)c3cc(N)cc(C(F)(F)F)c3)c2cc1O[C@H]1CCOC1	-0.37 °C	0.99 °C	0.27 °C	0.96 °C	0.04 °C	0.75 °C
CCOC(=O)/N=C(\N)c1ccc(OCc2cccc(COc3ccc(C(C)(C)c4ccc(OC(=O)OCC)cc4)cc3)c2)cc1	0.03 °C	-3.47 °C	-11.2 °C	-4.21 °C	-11.6 °C	-7.28 °C
O=C1Nc2nc(-c3c(O)cccc3OCC3CC3)cc([C@@H]3CCCNC3)c2CO1	0.61 °C	2.37 °C	2.04 °C	1.54 °C	1.1 °C	-0.03 °C
CC(C)NC(=O)[C@H]1CCC[C@H]1Nc1nc(Nc2ccc(CN(C)C)cc2)ncc1Br	6.63 °C	1.87 °C	0.87 °C	0.23 °C	1.81 °C	14.5 °C
CNC(=O)c1nnc(NC(=O)C2CC2)cc1Nc1cccc(-c2ncn(C)n2)c1OC	3.38 °C	0.57 °C	0.11 °C	5.87 °C	0.36 °C	0.41 °C
CCCCC(C)(O)C/C=C/[C@H]1[C@H](O)CC(=O)[C@@H]1CCCCCCC(=O)O (stereo partly specified)	0.39 °C	0.57 °C	-0.02 °C	0.33 °C	-0.33 °C	-0.31 °C
C[C@H](CCOc1cccc(CC(=O)O)c1)N(Cc1cccc(C(F)(F)F)c1Cl)CC(c1ccccc1)c1ccccc1	0.51 °C	1.5 °C	0.57 °C	-1.07 °C	0.41 °C	-2.31 °C
Cn1cnc(Cn2ccc3ccc(CNCc4[nH]c5ccccc5c4[C@H]4NC(=O)c5ccc(O)cc54)cc32)c1	0.28 °C	-0.58 °C	0.32 °C	-0.76 °C	0.91 °C	0.59 °C
CCC(C)(C)CC[C@H](NC(=O)N1CCOCC1)C(=O)NC1(C#N)CCN(C)CC1	-0.14 °C	0.95 °C	0.34 °C	0.11 °C	0.54 °C	0.69 °C
NC1(c2ccc(-c3nc4c(O)ccnn4c3-c3ccccc3)cc2)CCC1	0.22 °C	-0.34 °C	0.07 °C	-0.72 °C	0.46 °C	0.43 °C
Cn1cc(-c2ccc(-c3cncc(Cl)c3N3CCC4(CCNC4=O)CC3)cc2)cn1	-0.07 °C	-0.46 °C	-0.23 °C	6.99 °C	0.45 °C	1.26 °C
O=C(Cc1ccccc1)Nc1nnc(N2C[C@H]3C[C@@H]2CN3c2cccnn2)s1	0.09 °C	0.52 °C	-0.12 °C	-0.33 °C	0.33 °C	-0.14 °C
N#Cc1c(SCc2csc(-c3ccc(Cl)cc3)n2)nc(N2CCCC2)c(C#N)c1-c1ccc(OCCO)cc1	-0.51 °C	0.34 °C	-2.01 °C	0 °C	4.1 °C	-0.18 °C
CS(=O)(=O)CCNCc1ccc(-c2ccc3ncnc(Nc4ccc(OCc5cccc(F)c5)c(Cl)c4)c3c2)o1	0.09 °C	0.9 °C	0.12 °C	-0.86 °C	0.56 °C	-0.38 °C
O=C(Nc1cc2cc[nH]c(=O)c2cc1Cl)[C@H]1CNC[C@@H]1c1cccnc1	0.03 °C	0.53 °C	0.29 °C	-0.6 °C	0.49 °C	-0.12 °C
CN1C(=O)[C@@H](NC(=O)c2cc(Cc3ccccc3)on2)COc2ccccc21	-2.16 °C	-0.24 °C	-4.18 °C	-4.43 °C	-1.79 °C	-1.24 °C
CN(C)[C@H]1CC[C@H](Nc2ncc3ncnc(Nc4ccc(F)c(Cl)c4)c3n2)CC1	3.21 °C	1.27 °C	1.07 °C	1.75 °C	0.51 °C	0.2 °C
CC(C)NC(=O)[C@H]1CCC[C@H]1Nc1nc(Nc2ccc(C(=O)N(C)C3CCN(C)CC3)cc2)ncc1Cl	10.3 °C and 6.45 °C	1.23 °C and 1.13 °C	0.47 °C and 0.12 °C	0.76 °C and -0.38 °C	0.47 °C and 0.79 °C	15.7 °C and 14.3 °C
Cn1c(C2(NC(=O)c3ccc4c(C5CCCC5)c(-c5ncc(Br)cn5)n(C)c4c3)CCC2)nc2ccc(/C=C/C(=O)O)cc21	-0.54 °C and 0.85 °C	-2.05 °C and -1.62 °C	-3.08 °C and -1.06 °C	-3.92 °C and -2.25 °C	-2.08 °C and -0.58 °C	-1.12 °C and -3.19 °C
C[C@@H]1CN(CC(=O)N2CC(C)(C)c3nc(CO)c(Cc4ccc(F)cc4)cc32)[C@@H](CN2CCOC[C@H]2C)CN1	0.35 °C	0.82 °C	-0.16 °C	-0.02 °C	0.01 °C	-0.39 °C

Source: ChEMBL document CHEMBL5308504, “Tm Shift (DSF) assay results for EUbOPEN Chemogenomics Library” (2023)
